Pf Dd2 growth: blocks in vitro growth of P. falciparum Dd2 | P. falciparum Dd2 growth, SYBR Green, 72 h | Potency, µM (titrated, usually from 28.9 µM), without a hit: at the highest dose activity, negative = inhibition, usual class: inhibitors | 120,000 compounds, 4.3% hits | AID 1347417; active = well fitted inhibition curve with a large enough effect;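 note: plate controls were DMSO vehicle for no effect and reference drug for full effect; nearly all actives have a fitted effect of over 65% in size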
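Infected erythrocytes (Dd2, 0.3% parasitemia, 2.5% hematocrit final) are added to compound in RPMI-1640/Albumax II medium, grown 72 h at 37C in low oxygen, then lysed with saponin/Triton-X containing SYBR Green and read by fluorescence.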
Starred values were filed as active, the others as inactive; i = inactive; [ ] = another dose, or the depositor's remark. Many of the other results were omitted from the sample, so hits are more common in it than they were. Potency is the fitted concentration of half-maximal effect.

SMILES	Pf Dd2 growth
Cc1ccc(NC(=O)N2C[C@@H](F)C[C@H]2C(=O)N2CCc3ccccc3C2)cc1	12.0%
N#Cc1cccc(CN2CCc3ncc(C(=O)NCCOc4ccccc4)n3CC2)c1	-1.2%[44.1 µM]
CCCn1nc(C)c2c1NC(=O)CC2c1ccc(OCC(N)=O)c(OC)c1 (stereo unspecified)	-21.1%
N#C/C(=C/c1cn(Cc2ccccc2Cl)c2ccccc12)C(=O)Nc1cccc(Cl)c1	i
C[S+](=O)([O-])c1ccc(-c2nc(C(=O)NCc3ccc(F)cc3)n3ccncc23)cc1	11.2µM*
Cc1cc(C)c2c(=O)c3c(oc2c1)C(=O)N(Cc1ccco1)C3c1ccccc1F (stereo unspecified)	37.3%
CCN(CC)S(=O)(=O)c1cccc(C(=O)Nc2ccccc2C(=O)Nc2ccc(OC)cc2)c1	7.08µM*
COC(=O)CNC(=O)c1nc(-c2ccccc2OC)c2cnccn12	10.3%
O=C(NCc1cccnc1)[C@@H]1C[C@@H](c2ccc(F)cc2)N(CCOc2ccccc2)C1	8.91µM*
O=C(c1cnccn1)N1CCN(c2cc(-c3ccc(Cl)cc3)[nH]n2)CC1	i
COCCN1CC(C(=O)N(C)Cc2ccc(OC)c3ncccc23)CCC1=O (stereo unspecified)	10.4%
CCCC(C)N1CC2(CCN(C(=O)c3ccc(C(C)=O)s3)CC2)OC1=O (stereo unspecified)	7.0%
CCCN(C(=O)CCn1cnc2onc(-c3ccc(F)cc3)c2c1=O)c1ccccc1C	19.4%
CC(C)(C)c1nc(C(=O)NCc2ccc(F)cc2)n2ccccc12	-10.5%
O[C@@H]1C[C@@H](c2nc(-c3ccc4c(c3)OCO4)no2)N(Cc2cc3ccccc3o2)C1	-13.6%[44.1 µM]
COc1ccc(NC(=O)COc2ccc(-c3nnc4n3CCCC4)cc2)cc1OC	8.91µM*
COc1ccc(-c2ccc3c(N)c(C(=O)Nc4cc(F)ccc4C)sc3n2)cc1	21.7%
Cc1ccc(CNCc2c(C(=O)O)n(Cc3ccc(C)cc3)c3cc(C)ccc23)cc1	-13.4%
COCCNc1ncnc2c1CN(C1CCNCC1)C(=O)CN2C	7.6%
COC[C@H]1CCCN1C(=O)CC[C@H]1CNC(=O)[C@@H]2[C@@H](CCN2C2CCOCC2)N1C	-1.2%[44.1 µM]
COCc1nc(C2CCCN(C(=O)c3ccccc3F)C2)no1 (stereo unspecified)	33.7%
CCOc1ccc(CNCCCSc2nnnn2C)cc1OC	-13.1%[0.594 µM]
Cc1cccc(C)c1OCC(=O)NCC1(N(C)C)CCCCC1	i
COc1ccc(-c2cc(C(=O)NCc3cc(C)on3)c3c(c2)N(C)CCO3)cc1OC	i
CN(C)c1nc2c(c(=O)[nH]1)CCN(Cc1ccccc1Br)CC2	1.12µM*
SMILES	Pf Dd2 growth
COc1ccc(NC(=O)O[C@@H]2CO[C@H]3[C@@H]2OC[C@@H]3NS(=O)(=O)Cc2ccccc2)cc1	-3.6%
Cc1ccc(CN2CCC3(CC2)CN[S+](=O)([O-])c2ccccc2N3)cc1	5.01µM*
O=C(c1ccccn1)N1CCC(Oc2ccc(-c3noc(-c4ccccc4)n3)cc2)C1 (stereo unspecified)	i[5.79 µM]
COc1ccccc1CCC(=O)N1CC[C@@H]2CN(S(C)(=O)=O)[C@@H]2C1	8.0%
O=C(NC1CCCCC1)N1CCN(c2ccc(Cl)nn2)C(=O)C1	-8.1%
Cc1cccc(CN2C(=O)C3(CCOCC3)CC2c2nnnn2C(C)(C)C)c1 (stereo unspecified)	3.9%
O=Cc1cccc(-c2cccs2)c1	-14.3%[44.1 µM]
O=C(NC1CCCC1)c1ccc2c(c1)N(Cc1ccccc1Cl)C(=O)c1ccccc1S2	-9.1%
C=CCn1cc2c3c(cccc31)[C@H](CC(C)C)N[C@H](C(=O)NCCCN1CCCC1=O)C2	i
c1ccc(C2=NOC3(CCN(C4COC4)CC3)C2)cc1	3.2%[44.1 µM]
O[C@H]1[C@H](NCc2ccccn2)[C@H]2CO[C@H](O2)[C@@H]1N1CCC(Cc2ccccc2)CC1	-19.2%[44.1 µM]
COCCNC(=O)C1CCN(C(=O)c2ncn3c2COC(c2ccc(F)cc2)C3)CC1 (stereo unspecified)	i
O=c1[nH]nc2n1CCN(S(=O)(=O)c1ccc3c(c1)OCCO3)CC2	-14.1%
CCOC(=O)c1ccccc1NC(=O)C1CCN(c2ncnc3c2nc2n3CCCCC2)CC1	-7.3%
Cc1ccc(NC(=O)Cn2cc3c(n2)CCCC3)c(C)c1	3.2%
O=C1CO[C@H]2CN(Cc3ccc4c(c3)OCO4)C[C@H]2N1Cc1ccc(F)cc1	10µM*
COc1ccccc1N1CCN(C(CNC(=O)C(=O)NCCN(C)C)c2cccnc2)CC1 (stereo unspecified)	-5.7%
CO[C@@H]1COCC[C@H]1NC(=O)c1cccc(Oc2ccccc2)c1	-13.0%
CC(C)c1ccc(CN2CC[C@@H]3OCC(=O)N(Cc4ccccc4)[C@H]3CC2)cc1	10µM*

High-throughput results (PubChem)
